# Assay results from PubChem BioAssay AID372 (MTDP, 2006).
# The campaign covered roughly 100,000 compounds. About 770 (0.77%) were called active. No stated cut-off is given here; in the data, active means inhibition above about 50%; inactive means the rest. Shown is part of a subset that was picked to be rich in actives.
# Biological target: Gag-Pol polyprotein (Human immunodeficiency virus type 1 group M subtype B (isolate HXB2)) (UniProt P04585)
# Assay: RNase H inhibition, HIV 1 Gag Pol polyprotein, FRET biochemical assay, screening (AID 372)
# Conditions: HIV-1 RT RNase H, FRET RNA/DNA substrate fluorescence; at 10 µM; hits give high values
row,Structure (SMILES),inhibition
1,O=C(N/N=C/c1ccc(Cl)c([N+](=O)[O-])c1)c1cc(O)cc(O)c1,3% (inactive)
2,CCN1C(=O)/C(=C/c2ccc(C)o2)C(=O)NC1=S,21% (inactive)
3,O=[N+]([O-])c1ccc(OCCCN2CCCCC2)cc1,0% (inactive)
4,Cc1ccc(-c2noc(-c3cccc(I)c3)n2)cc1,7% (inactive)
5,CCOC(=O)c1c(NC(=O)c2cc(-c3ccc(C(C)C)cc3)nc3ccccc23)sc(C(N)=O)c1C,55% (active)
6,O=C(N1CCN(c2c(F)c(F)c(C(F)(F)F)c(F)c2F)CC1)C12CC3CC(CC(C3)C1)C2,7% (inactive)
7,COc1ccc(Cl)cc1S(=O)(=O)Oc1ccc(Cl)cc1,39% (inactive)
8,Cc1ccc(C)c(OCCOc2ccc(Cl)cc2/C=C2\SC(=S)NC2=O)c1,63% (active)
9,CC1=NN(c2ccc(S(N)(=O)=O)cc2)C(=O)/C1=C\c1ccc(-c2ccc(Cl)c([N+](=O)[O-])c2)o1,80% (active)
10,Clc1cccc(OCCCN2CCOCC2)c1Cl,2% (inactive)
11,O=C(Cc1ccccc1)Nc1ccc2oc(-c3cccc(Cl)c3)nc2c1,6% (inactive)
12,O=C1NC(=O)N(c2ccccc2F)C(=O)/C1=C/c1ccc(OCc2cccc(C(=O)O)c2)cc1,4% (inactive)
13,COC(=O)C1=C(C)N=c2s/c(=C\c3ccccc3Cl)c(=O)n2C1c1ccccc1Cl (stereo not drawn),20% (inactive)
14,Clc1ccc(Oc2cccc(CN3CCN(c4ccccc4)CC3)c2)cc1,17% (inactive)
15,N#C/C(=C\c1ccc(I)o1)c1ccccc1,41% (inactive)
16,COc1cc(C=C2C(=O)N(c3ccc(C)cc3)C(=S)N(c3ccc(C)cc3)C2=O)ccc1O,0% (inactive)
17,Cc1ccc(-n2c(C)cc(/C=C3/SC(=S)NC3=O)c2C)cc1,5% (inactive)
18,Cc1ccc(C(=O)NC(=S)Nc2c(C)cccc2C)cc1,53% (active)
19,COc1ccc(CCN2C(=O)/C(=C\c3cccc4ccccc34)SC2=S)cc1OC,9% (inactive)
20,CC(C)c1ccc(OCC(=O)Nc2ncc(S(=O)(=O)c3ccc([N+](=O)[O-])cc3)s2)cc1,58% (active)
21,COc1ccc(NC(=O)n2nc(C(F)(F)F)nc2N)cc1,0% (inactive)

row,Structure (SMILES),inhibition
1,Cc1ccc(NC(=O)C(=O)NCc2ccc3c(c2)OCO3)cc1,4% (inactive)
2,COc1ccc(C(=O)NC(=S)Nc2nc(-c3ccccc3)cs2)cc1Cl,16% (inactive)
3,Oc1ccccc1-c1nc(-c2ccccc2)c(-c2cccs2)[nH]1,12% (inactive)
4,Cc1cc(C)cc(NS(=O)(=O)c2ccc3ccccc3c2)c1,14% (inactive)
5,Cc1cc(OCC(N)=O)ccc1Cl,0% (inactive)
6,Cc1ccc(N2C(=O)NC(=O)/C(=C/c3cn(CC(=O)Nc4ccccc4)c4ccccc34)C2=O)cc1,43% (inactive)
7,CCOc1ccc(/C=C2\SC(=NCc3ccccc3)N(Cc3ccccc3)C2=O)cc1,0% (inactive)
8,N#C/C(=C/c1ccc(OCc2ccc(C(=O)O)cc2)cc1)C(=O)Nc1ccccc1,0% (inactive)
9,COc1cc(OC)c(OC)cc1CN1CCN(C/C=C/c2ccccc2)CC1,14% (inactive)
10,O=C1CS/C(=N/N=C/c2ccc(-c3ccc(Cl)cc3)o2)N1,21% (inactive)
11,CC(C)(C)NCCOc1ccc(Cl)cc1Cl,0% (inactive)
12,Cc1ccc(C(=O)Nc2cc(-c3nc4ccccc4s3)ccc2Cl)cc1[N+](=O)[O-],39% (inactive)
13,COc1ccc(C(=O)Nc2nccs2)c(OC)c1,4% (inactive)
14,Cc1cccc(OCCn2cc(C=C3C(=O)NC(=S)NC3=O)c3ccccc32)c1,7% (inactive)
15,COc1ccccc1CC(=O)Nc1cc(C)ccn1,53% (active)
16,Clc1cccc(OCCN2CCOCC2)c1Cl,0% (inactive)
17,Fc1cccc(-c2nnc(SC(c3ccccc3)c3ccccc3)n2-c2ccccc2)c1,13% (inactive)
18,Cc1ccc(/C(O)=C/c2nc3ccc([N+](=O)[O-])cc3oc2=O)o1,10% (inactive)
19,O=C(Nc1ccccc1I)c1ncn[nH]1,54% (active)
20,O=C(Nc1ccc(-c2cc3ccccc3oc2=O)cc1)c1cccc(F)c1,58% (active)
21,CC(C)(C)c1cc(CCC(=O)NCCN2C(=O)c3ccccc3C2=O)cc(C(C)(C)C)c1O,2% (inactive)

row,Structure (SMILES),inhibition
1,OCCNc1nc(-c2ccccc2Cl)nc2ccccc12,0% (inactive)
2,Cc1cc(/C=C(\C#N)C(=O)Nc2ccccc2)c(C)n1-c1sc2c(c1C#N)CCCC2,15% (inactive)
3,CCOC(=O)C1CCN(C(=O)COc2ccc(C)cc2C)CC1,4% (inactive)
4,CCN(CC)c1ccc(/C=C2/C(=O)NC(=O)N(Cc3ccco3)C2=O)c(OC)c1,45% (inactive)
5,O=C(Cn1cc(/C=C2/C(=O)NC(=O)N(c3ccc(Cl)cc3)C2=O)c2ccccc21)Nc1ccccc1,11% (inactive)
6,O=C1NC(=O)N(Cc2ccco2)C(=O)/C1=C\c1ccc(-c2ccc(Cl)c(Cl)c2)o1,41% (inactive)
7,COc1ccc(N2CCSC2c2ccco2)cc1 (stereo not drawn),0% (inactive)
8,COC(=O)C1=C(C)N=c2s/c(=C\c3ccccc3F)c(=O)n2C1c1ccc(OC)cc1 (stereo not drawn),11% (inactive)
9,O=C1c2ccccc2-c2onc3ccc(Oc4ccccc4)c1c23,2% (inactive)
10,O=C(Nc1ccc(-c2nc3ccccc3o2)cc1)c1ccc2ccccc2c1,43% (inactive)
11,COC(=O)c1cc(C(=O)N2CCC(C(=O)OC)CC2)cc([N+](=O)[O-])c1,7% (inactive)
12,CCOC(=O)C1=C(C)N=c2s/c(=C\c3ccc(-c4cc(C)c(C)c([N+](=O)[O-])c4)o3)c(=O)n2C1c1cc(OC)ccc1OC (stereo not drawn),13% (inactive)
13,CCCOc1ccccc1C1C(C(=O)OCC2CCCO2)=C(C)NC2=C1C(=O)CCC2 (stereo not drawn),6% (inactive)
14,COc1ccc(OC)c(/C=C/C(=O)c2c(-c3ccccc3)c3cc(Br)ccc3[nH]c2=O)c1,37% (inactive)
15,Cc1cc(C)c(C#N)c(SCC(=O)c2ccc(O)c(O)c2)n1,70% (active)
16,CCN(CC)C(=O)c1sc(NC(=O)/C=C/C(=O)O)c(C(=O)OC)c1C,70% (active)
17,COc1ccc(-n2nc3cc(C)c(NC(=O)/C=C/c4ccccc4)cc3n2)cc1,42% (inactive)
18,O=C(c1cccs1)N1CCN(c2ccc([N+](=O)[O-])cc2)CC1,4% (inactive)
19,Cc1ccccc1/C=N/NC(=O)c1cc(O)cc(O)c1,2% (inactive)
20,COc1ccc(CN2C(=O)NC(=O)/C(=C\C=C\c3ccccc3)C2=O)cc1,10% (inactive)
21,C=CCN(c1ccccc1C(=O)O)S(=O)(=O)/C=C/c1ccccc1,6% (inactive)
